Compound activity as filed in PubChem BioAssay.
An excerpt weighted towards active compounds, which were near 5.7% of everything screened.
FAS TE block = blocks the thioesterase domain of human fatty acid synthase; inhibition, % at 15 µM; hit rate 0.67% among 360,000; recombinant FAS-TE, OMFH fluorogenic substrate, fluorescence endpoint; P49327; AID 602261;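 active = compounds whose normalised, plate-corrected inhibition of enzyme fluorescence in the single-dose primary screen is 50% or more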;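 also: 0% = DMSO with enzyme and 100% = substrate without enzyme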
rCAG binder = molecules binding r(CAG) RNA repeats; inhibition, % at 3 µM; r(CAG) RNA repeat, TO-PRO-1 dye displacement fluorescence; AID 651821; hit rate 1.3% among 370,000;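 active = inhibition above the plate cutoff, the mean of all test compounds on that plate plus 3 SD, cut at about 35% in these data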;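 also: 0% = DMSO alone and 100% = 100 µM mitoxantrone as full dye displacement; higher means more dye released from RNA so lower well fluorescence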
MPTP block = inhibitors of mitochondrial permeability transition pore; inhibition, % at 10 µM; isolated mouse mitochondria, Ca2+ swelling absorbance, 30 min; hit rate 1.4% among 360,000;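 active = inhibition of 50% or more, scaled per plate between neutral and stimulator controls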;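 also: 0% = DMSO wells given calcium and 100% = 1 mM EGTA wells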
Myeloid diff MLP = myeloid differentiation induction | calls only at 10 µM | AID 624256 | ER-HoxA9 myeloid progenitors, lysozyme-GFP differentiation, flow cytometry | hit rate 1% among 360,000;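 active = normalized GFP-positive differentiation at or above the plate's own cutoff, the solvent-only control mean plus 3 SD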;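 also: cells exposed to compound for four days before flow analysis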
GRIN3A LBD mod = modulators (binders) of human NR3A ligand-binding domain. Tm shift relative to glycine control, % at 25 µM. hit rate 2.5% among 340,000. AID 1259313. NR3A LBD differential scanning fluorimetry, Tm shift; 0% = protein alone, 100% = glycine-bound protein;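 active = melting temperature shift of at least 10% of the positive control shift, at one fixed dose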
MPTP counter = membrane potential counter-screen of mitochondrial pore inhibitors; shares compounds with MPTP block; isolated mitochondria, Rhodamine 123 fluorescence; inhibition, % at 10 µM; hit rate 78% among 5,000; AID 624504; in the data active = inhibition above about 22%;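 also: 0% = DMSO vehicle and 100% = positive control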
rCAG binder conf = r(CAG) RNA repeat binding, confirmation; AID 652065; TO-PRO-1 dye displacement fluorescence; shares compounds with rCAG binder; inhibition, % at 3 µM; hit rate 70% among 4,300;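 active = inhibition above a per-plate cutoff, the mean inhibition of sample wells plus 3 SD, cut at about 35% in these data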;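 also: loss of TO-PRO-1 fluorescence as compound displaces dye from 1x1 AA loop RNA; 0% = DMSO only wells and 100% = 100 µM mitoxantrone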
dCAG dye counter = DNA CAG dye complex inhibition counter-screen; shares compounds with rCAG binder; d(CAG) DNA oligo TO-PRO-1 dye displacement, fluorescence; inhibition, % at 3 µM; hit rate 94% among 4,300; AID 652068;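 active = inhibition above its plate's cutoff, the mean test-well inhibition plus 3 SD, cut at about 4.8% in these data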;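 also: 0% = DNA dye mix with DMSO and 100% = 100 µM mitoxantrone; hits displace the dye from DNA and so lower well fluorescence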
dCAG dye DR = counter-screen for rCAG binders: inhibitors of DNA CAG TO-PRO-1 complex; IC50, µM; hit rate 20% among 250; DNA CAG/GTC duplex TO-PRO-1 dye displacement fluorescence; AID 686960; shares compounds with rCAG binder; in the data active = IC50 below about 10 µM
The depositor's hits bear a star; i = inactive; . = no result given.

SMILES	FAS TE block	rCAG binder	MPTP block	Myeloid diff MLP	GRIN3A LBD mod	MPTP counter	rCAG binder conf	dCAG dye counter	others
Cc1ccc(NC(=S)NNc2ccc(C(=O)O)cc2[N+](=O)[O-])cc1C	-5	35*	54*	i	-4	64*	23	10*
O=C(NNC(=S)NC1CCCCC1)c1sc2ccccc2c1Cl	10	83*	88*	i	4	79*	82*	54*
Cc1cccc(CN2CCC(Oc3ccc(C(=O)N4CCCCC4)cc3)CC2)c1	0	-12	-2	i	-1	.	.	.
O=C(O)c1cc(S(=O)(=O)Nc2cc(Cl)ccc2Oc2ccccc2)ccc1O	3	72*	72*	i	8	86*	67*	31*
CN(CC1COCCO1)C(=O)c1cc(COc2c(F)cccc2F)on1 (centres undefined)	-6	-9	1	i	3	.	.	.
Cc1ccc(F)c(NC(=O)/C(C#N)=C(\O)c2ccc(C(C)(C)C)cc2)c1	30	89*	83*	i	3	71*	90*	61*
Nc1ncc(Br)cc1S(=O)(=O)Nc1cc(C(F)(F)F)cc(C(F)(F)F)c1	30	81*	85*	i	9	85*	65*	27*	dCAG dye DR=i
COc1ccc(/C=C2/C(=O)N(c3nc4ccccc4s3)N=C2CSc2ccc(Cl)cc2)cc1	4	71*	91*	i	8	56*	72*	51*
CCOc1ccc2nc(NC(=O)Nc3ccccc3)sc2c1	-2	50*	90*	i	35*	74*	15	20*
CCCn1nc([N+](=O)[O-])c(C(C#N)c2nc3ccccc3s2)c(Cl)c1=O (centres undefined)	26	88*	112*	i	6	46*	83*	46*
CNC[C@H]1OCCCC[C@H](C)Oc2ccc(NC(=O)CCCN(C)C)cc2C(=O)N([C@H](C)CO)C[C@@H]1C	-8	5	-2	i	.	.	.	.
CC(C)(C)c1ccc(OCCC(=O)OCC(=O)Nc2ccc(N3CCOCC3)cc2)cc1	10	-3	-2	i	-6	.	.	.
CC(C)=CCc1c(O)cc2oc3c(CC=C(C)C)c(O)c(O)c(CC=C(C)C)c3c(=O)c2c1O	14	72*	92*	i	6	7	67*	47*
Cc1cc(O)cc(=O)n1-c1cccc([N+](=O)[O-])c1	.	2	.	.	.	.	.	.
CCOC(=O)c1c(NC(=O)CSc2nnc(C)c(=O)[nH]2)sc(C)c1-c1ccc(C)cc1	2	43*	70*	i	-9	62*	79*	44*
O=C(COC(=O)c1cc(S(=O)(=O)N2CCCC2)ccc1O)Nc1ccc(SC(F)F)cc1	5	45*	92*	i	13*	96*	40*	11*
COc1cccc(NC(=O)Nc2nc(SC)ns2)c1	-3	44*	69*	i	12*	81*	9	9.4*
COc1ccc(C(=O)/C(C#N)=N/Nc2cccc([N+](=O)[O-])c2)cc1	13	44*	94*	i	10*	81*	52*	13*
CCOc1ccc(C(=O)Nc2nnc(S(=O)(=O)Nc3ccccc3C)s2)cc1	0	31	-2	i	-4	.	.	.
CC(C)C[C@@H]1COc2cc(N3CCCC3)ccc2S(=O)(=O)N1	.	3	.	.	.	.	.	.
CC(=O)c1ccc(NC(=S)NN2C(C)CCCC2C)cc1 (centres undefined)	-6	-3	4	i	-1	.	.	.
CC1(C)CC(=O)C=C(c2ccccc2-c2ccc3c(c2)OCO3)C1=O	.	0	.	.	.	.	.	.
O=S(=O)(Nc1nc2ccccc2nc1N1CCN(c2ccccc2)CC1)c1ccc(F)cc1	16	69*	79*	i	24*	72*	67*	28*
CS(=O)(=O)c1ccc2nc(NC(=O)Nc3ccc(Cl)cc3)sc2c1	-7	60*	95*	i	28*	78*	54*	34*
CCOC(=O)C1CCN(C(=O)c2cc(S(=O)(=O)N(C)C)ccc2N2CCCC2)CC1	4	-6	1	i	-1	.	.	.
SMILES	FAS TE block	rCAG binder	MPTP block	Myeloid diff MLP	GRIN3A LBD mod	MPTP counter	rCAG binder conf	dCAG dye counter	others
CC(C)(C)n1nnnc1C(c1cc2ccccc2o1)N(CCC#N)Cc1ccccc1 (centres undefined)	16	-1	-2	i	.	.	.	.
CC(C)C(N)c1csc(NC(=O)Nc2ccc(OC(F)(F)F)cc2)n1 (centres undefined)	-5	40*	70*	i	.	88*	26	2
CN(Cc1ccc(F)cc1)S(=O)(=O)c1nnc(NC(=O)c2ccccc2)s1	9	42*	51*	i	4	86*	43*	11*
CC1=C[C@@H]2[C@H]3C(=O)N(Cc4ccccc4)C(=O)[C@H]3[C@@H]1[C@@H]1O[C@@]3(C(=O)N(C)c4ccccc43)C3=C(CCCC3=O)N21	.	4	.	.	.	.	.	.
Cc1ccc(C(=O)NNC(=O)CCCN2C(=O)/C(=C/c3ccccc3Cl)SC2=S)cc1	13	5	1	i	-12	.	.	.
Cc1cc(C(=O)NCc2ccco2)on1	-5	4	1	i	-1	.	.	.
COc1ccc(C(=O)c2ccc(OC)c(Br)c2)cc1Br	29	3	2	i	-6	.	.	.
CCc1ccccc1Oc1nc(NCc2ccccc2)nc2ccsc12	25	5	2	i	.	.	.	.
Cc1ccc(S(=O)(=O)Nc2ccc3cc([N+](=O)[O-])ccc3c2[N+](=O)[O-])cc1	19	83*	88*	i	3	79*	82*	47*
CCCCN1CCCCC1C(=O)Nc1c(C)cc(C)cc1C (centres undefined)	-10	-4	0	i	0	.	.	.
COc1ccccc1NS(=O)(=O)c1cccc(NC(=O)Nc2cccc(Cl)c2)c1	26	35*	81*	i	23*	76*	27	13*
CN(Cc1ccc(F)cc1)S(=O)(=O)c1nnc(NC(=O)c2ccccc2Br)s1	-2	68*	60*	i	6	71*	48*	14*
Fc1ccc(NC(=S)Nc2cccnc2)cc1	-11	-4	-2	i	-6	.	.	.
CCN1C(=O)/C(=C2\SC(=S)N(NC(=O)c3ccccc3O)C2=O)c2ccccc21	4	77*	87*	i	14*	32*	86*	58*
O=C(O)CC1NCCc2ccccc21 (centres undefined)	-3	1	2	i	-1	.	.	.
Cc1nc2c(C(=O)NCCC(C)C)c[nH]n2c(=O)c1Cc1ccccc1F	10	69*	78*	i	-28	59*	76*	42*
